These results are taken from PubChem BioAssay AID1347423 (Functional Genomics Laboratory (NCATS/FGL), 2020).

About 210 (0.4%) of roughly 52,000 sequences were called active. Only a selection was taken, and actives are over-represented in it overall. Unmarked numbers belong to inactive results.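 How the source made its calls: active means gene whose silencing raises cell survival under the drug, median off-target-corrected z-score across its silencing RNAs 2 or more; inactive means the rest.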

The assay is described as follows: Resistance to Poly (ADP-Ribose) Polymerase inhibitor: Gene Identification via Genome-wide siRNA Screen. As to conditions: mouse BRCA2 R2336H ES cells, olaparib, CellTiter-Glo viability; active compounds read high. The procedure, abridged:
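Genome-wide siRNA screen (3 siRNAs/gene, 20 nM) in mouse ES cells carrying hypomorphic BRCA2 R2336H; olaparib 500 nM added 48 h post-transfection, CellTiter-Glo viability 72 h later. Normalized to plate-median negative control; MAD z-scores, gene median, seed-adjusted.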
Regarding GCAACUAGCCUGUUCUAUCTT against AI325941, the z-score was 1.68. For the sequence GGUACUAAACACCAACUCCTT against B230315M08Rik, the z-score is 1.28 (active). As to GCAUUAUGACUCUAAUAGCTT against Olfr60, the z-score is 0.536. Regarding CCCUCUUUAUCGUCUGUGATT against Gpha2, the z-score is -0.468. The value for GCAAGUCCUACAAUACAACTT against Tk1 was -0.837. Under “GGGAUGCUUUUGGCCCAAATT against 1110008J03Rik” stands -0.285; under GCGCAUAUUUUAUCAACUCTT against Plcb3, 1.31 (active). Consider GGGCUUCGAUGCUAUCAUCTT against 6430573F11Rik, for which the z-score was 0.734. The value for “GCAUUCAUGAAAGUGUUAGTT against Olfr164” was 1.23; that for GCGUGCAGCCCUCAAUGAATT against Ppp2r5b was 1.44 (active); that for “GCCACCUCUUAUGAGGCUUTT against D630045E04Rik” was -1.04. The value for “GGCAAAGAUCGCAUCUUAATT against Eif2c2” was 0.222; that for “GGAAAAUGUUUUACCAAUGTT against 4930470D19Rik” was 0.0823; that for GGUGAAAGUGAGAAGGAAGTT against 6720460F02Rik was -0.247.

With “GGCACAGGGACCAUUGUUGTT against Hsd17b1”, the z-score is 2.34 (active). For the sequence GGGUAUCUUCUGGAAAACATT against Angptl4, the z-score is 0.203. On to “GGUUAUUAAGAGCACUUUCTT against Catsper3”, for which the z-score is -0.553.

For GGGCUAUUAAAUGAUUUCATT against Pax1, the z-score was -0.101.

On to GCACGUAGUAAGAUGUUACTT against Rqcd1, for which the z-score is 2.53 (active). Under “GGGAGAAUUACCAAGAUCUTT against Elac1” stands 2.5; under GGUGGUUACAACCGAAGCATT against Fus, 2.95 (active). As to GGAUCCUUCAGCAUUCUUATT against Egr2, the z-score was -0.406. The value for GGCAUUUUUCUUCUCCAAATT against Clns1a was -0.934. In the case of “GCCGACGUAGUGACAUUCUTT against Crybb3”, the z-score is -1.17. Regarding GGACCCAUGAGGUUAACUUTT against D15Ertd781e, the z-score is -1.18.

As to CGCUGAAAUAAAGACCAGATT against 2400010G15Rik, the z-score is 1.99 (active). Under “GGUUCUGAAGAUGGAGGUUTT against Ttbk1” stands -1.25. On to GGAUUCACGUAAGAUUGACTT against Prlpb, for which the z-score was 1.33. Under GGGUACAAUAUCCUUAAGUTT against D430033A06Rik stands -0.51.
